# Bioassay records from PubChem.
# MRP-1 activ: MRP-1 activation; H69AR cells + doxorubicin, viability rescue, CellTiter-Glo; viability increase, % at 10 µM; actives 0.61% (n = 140,000); AID 799;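 active = viability gain under doxorubicin at or above a set limit, the compound median plus 3 SD, cut at about 4.7% in these data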;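 note: MRP-1 overexpressing cells given doxorubicin 25 µM after compound pretreatment; 18-22 h compound pretreatment then 72 h with doxorubicin before readout; 0% = doxorubicin-only wells and 100% = vehicle-treated cells without doxorubicin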
# CYP2C9 act: activators of human CYP2C9; P11712; recombinant CYP2C9, luciferin-H conversion, luminescence; hits give high values; factor 1 = untreated enzyme, 0 = blocked; activation factor at 5 µM; actives 1.4% (n = 96,000);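 active = activation factor of 2 or more for CYP2C9 at a 5 µM dose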;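 note: 0 = sulfaphenazole-blocked wells and 1 = vehicle-only wells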
# Target sequence (P11712 whole entry, looked up): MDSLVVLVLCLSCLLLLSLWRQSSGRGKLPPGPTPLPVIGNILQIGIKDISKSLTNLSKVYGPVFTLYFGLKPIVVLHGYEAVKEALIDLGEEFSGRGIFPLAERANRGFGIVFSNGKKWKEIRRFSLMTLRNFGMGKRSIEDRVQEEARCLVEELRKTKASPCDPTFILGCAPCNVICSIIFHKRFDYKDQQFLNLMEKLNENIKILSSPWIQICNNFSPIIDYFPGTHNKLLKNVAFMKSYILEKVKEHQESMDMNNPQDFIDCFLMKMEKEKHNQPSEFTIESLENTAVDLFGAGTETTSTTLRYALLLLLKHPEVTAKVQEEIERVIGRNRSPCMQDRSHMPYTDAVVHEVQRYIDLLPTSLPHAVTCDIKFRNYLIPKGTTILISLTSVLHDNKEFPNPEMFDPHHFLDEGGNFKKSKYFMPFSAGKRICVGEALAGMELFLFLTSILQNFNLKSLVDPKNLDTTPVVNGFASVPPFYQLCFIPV
# CYP2C19 inh: human CYP2C19 inhibition; P33261; CYP2C19 Supersomes, luciferin-H EGE luminescence, 30 min; inhibition, % at 5 µM; actives 21% (n = 96,000);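 active = CYP2C19 inhibition above a set limit at 5 µM in the primary screen, cut at about 50% in these data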;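 note: plate controls were negative control wells for no effect and 2.5 mM tranylcypromine positive control for full effect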
# CYP2C19 activ: activators of human cytochrome P450 2C19 | recombinant CYP2C19, luciferin-H EGE luminescence; hits give high values; 0 = fully inhibited enzyme, 1 = untreated enzyme | activation factor at 5 µM | 96,000 tested, under 10 active;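 active = activation factor of at least 2 at 5 µM in the primary screen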;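 note: 0 = wells with 2.5 mM tranylcypromine and 1 = vehicle-only wells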
# MRP resist rev: MRP-mediated drug resistance reversal. differential viability (reversal), % at 10 µM. AID 602. H69AR cells + 2 uM doxorubicin, CellTiter-Glo, 72 h. actives 0.04% (n = 85,000);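 active = viability drop by adding the cancer drug above about 55%, with treated viability meeting a 40% cutoff, limit read from the data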;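 note: viability without doxorubicin minus viability with 2 µM doxorubicin for each compound; larger differential means the compound sensitizes cells more to doxorubicin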
# CYP2C9 inh: inhibitors of human CYP2C9; P11712; CYP2C9 Supersomes, luciferin-H conversion, luminescence; inhibition, % at 5 µM; actives 20% (n = 96,000); AID 777;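 active = blocking of liver enzyme CYP2C9 beyond about 50% at 5 µM, limit read from the data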
# An asterisk follows results filed as active; / = no result shown. Most compounds without a hit are left out; they make up all but 21% or so of the library.
SMILES,MRP-1 activ,CYP2C9 act,CYP2C19 inh,CYP2C19 activ,MRP resist rev,CYP2C9 inh
COc1c(S(=O)(=O)n2nc(C)cc2C)ccc(Cl)c1Cl,0,2.3*,52*,0.5,-1,-132
O=c1cc(-c2ccccc2)[nH]c2[nH]n(-c3ccccc3)c(=O)c12,0,0.4,0,1,-6,56*
COc1ccccc1NC(=S)NNC(=O)c1cc(C)nn1C,0,0.8,2,1,/,25
CCOc1ccc(C2c3c(oc4ccccc4c3=O)C(=O)N2c2ccc(C)cn2)cc1OC (stereo not given),-3,0.2,12,0.9,-6,82*
COc1ccc(COc2cc(-c3cccc(OC)c3)nc3ccc(N)cc23)cc1,-3,/,/,/,/,/
Cn1cccc1C(=O)C(=O)Nc1cccc(Cl)c1Cl,-1,2*,28,0.7,/,-99
CCCn1c(C)cc(=O)c2cc(NC(=O)c3cnccn3)ccc21,-2,1.1,0,1,-76,-9
CCOc1ccc2c(C)nc(NC3=NC(C)(C)C=C(C)N3)nc2c1,-6,/,/,/,-12,/
O=C(CCc1nc(-c2ccccc2F)no1)NC1CCN(Cc2ccccc2)CC1,-3,0.7,-10,1.1,/,35
CC1CCN(S(=O)(=O)c2cccc(C(=O)Oc3ccc([N+](=O)[O-])cc3)c2)CC1,-2,/,/,/,/,/
CC(C)CNC(=O)COC(=O)c1cc(S(=O)(=O)N2CCCCC2)ccc1N1CCOCC1,-4,0.3,47,0.5,14,69*
CC1(C)Cc2c(sc(/N=C/N3CCCC3)c2C#N)C(C)(C)N1,1,/,/,/,-6,/
C=CCn1c(SCC(=O)NC2CCCC2)nc2scc(-c3ccco3)c2c1=O,-1,0.1,87*,0.1,19,92*
O=C(Nc1ccc(Cl)c(Cl)c1)Oc1ccc(NC(=O)c2ccco2)cc1,-3,1.1,-6,1.1,/,-13
Cc1[nH]c2ccccc2c1CCNC(=O)c1ccc2c(c1[N+](=O)[O-])C(=O)c1ccccc1C2=O,-6,0.5,68*,0.3,/,47
CCn1c(SCc2cccnc2)nnc1-c1c[nH]c2ccccc12,-2,0.5,89*,0.1,1,45
O=C(Nc1ccc(Br)cc1F)C1CCCN(S(=O)(=O)c2cnc[nH]2)C1 (stereo not given),3,0.2,83*,0.2,2,79*
COC(=O)c1cc(S(=O)(=O)n2nc(C)c(Br)c2C)c(Cl)cc1Cl,-4,0.7,73*,0.3,-10,27
O=C(Cn1cc2c(n1)CCCC2)NCc1cccc(Cl)c1,-1,1.9,48,0.5,-25,-93
Nc1nc(N2CCN(C/C=C/c3ccccc3)CC2)nc2ccccc12,-2,0.3,51*,0.5,4,70*
CC(C)(C)n1nnnc1C(c1cccs1)N1CCN(c2ccccc2)CC1 (stereo not given),0,0.2,10,0.9,2,79*
CCCCCC(=O)Nc1ccc2oc(-c3cncc(Br)c3)nc2c1,-3,0.9,46,0.5,18,8
COc1ccc(-c2cc3nc(C)cc(N4CC(C)CC(C)C4)n3n2)cc1 (stereo not given),5.1*,/,/,/,7,/
Cc1cc(C)c(S(=O)(=O)n2cnc3ccccc32)c(C)c1,-2,1.1,-8,1.1,17,-15
CCC(NS(=O)(=O)c1ccc(C)cc1)C(=O)N1CCN(c2ccccn2)CC1 (stereo not given),-3,0.9,27,0.7,-7,6
SMILES,MRP-1 activ,CYP2C9 act,CYP2C19 inh,CYP2C19 activ,MRP resist rev,CYP2C9 inh
O=C1CCCC2=C1C(c1ccncc1)c1c(nc(SCc3ccccc3)[nH]c1=O)N2 (stereo not given),0,0.1,87*,0.1,12,90*
Cc1ccc2c(N)c(C(=O)N(c3ccccc3)c3ccccc3)sc2n1,-2,/,/,/,5,/
Cc1ccc(NC(=O)c2oc3c(c2C)C(=O)CC(C)(C)C3)cc1,0,0.9,77*,0.2,1,11
O=C(c1cc(-c2cccs2)on1)N1CCN(c2ccccc2)CC1,-1,0.3,63*,0.4,/,72*
COC(=O)c1ccc(CSc2nc(C)nc3sc(C)c(C)c23)o1,-1,1,32,0.7,-51,4
CCOC(=O)C1CCN(CCC(=O)Nc2ccccc2)CC1,-2,/,/,/,0,/
O=C(CN1CCOCC1)Nc1nc2cc([N+](=O)[O-])ccc2s1,-2,/,/,/,/,/
COc1cc(CNC2CCCC2)cc(Cl)c1OCc1ccccc1F,-5,0.9,96*,0,/,6
COc1ccccc1NC(=O)c1ccc(CN(c2cc(Cl)ccc2C)S(=O)(=O)c2ccccc2)cc1,0,0.8,-4,1,/,20
COCC(C)NS(=O)(=O)c1ccc(C)cc1 (stereo not given),0,1.1,17,0.8,/,-8
CCOC(=O)N1CCN(C(=O)C(CC(C)C)NC(=O)C2CCCCC2)CC1 (stereo not given),0,1,-1,1,9,-4
CCOc1ccc(-n2nc3c(Cl)nnc(C)c3c2C)cc1,0,/,/,/,/,/
COCCCNC(=O)CC(NS(=O)(=O)c1ccc(C)cc1)c1ccco1 (stereo not given),-1,0.9,24,0.8,-20,8
O=S(=O)(/N=C(/c1ccc(Cl)cc1)N1CCOCC1)c1ccc(Cl)cc1,0,1,0,1,/,-3
O=C(Nc1nnc(C2CC2)s1)c1ccc(Cl)c(S(=O)(=O)N2CCc3ccccc3C2)c1,-2,/,/,/,/,/
O=C(O)C1CSC(c2ccncc2)N1 (stereo not given),-2,0.3,59*,0.4,/,73*
CC(C)(C)OC(=O)N1CCC[C@H]1c1nnc(SCc2c(Cl)cccc2Cl)o1,-3,0.2,71*,0.3,-2,78*
CN(C)c1ccc(-c2nnn(CC(=O)Nc3ccccc3N3CCOCC3)n2)cc1,-4,0.1,48,0.5,-8,90*
Cc1[nH]c(=O)[nH]c(=O)c1S(=O)(=O)N1CCCC(C(=O)NCc2ccco2)C1 (stereo not given),0,0,74*,0.3,6,97*
CC1=NCC(C)c2c1[nH]c1ccccc21 (stereo not given),-3,1.1,12,0.9,/,-5
CC1CCN(S(=O)(=O)c2ccc(NC(=O)c3cccs3)cc2)CC1,-2,0,84*,0.2,-2,96*
CC(=O)N(CCc1ccccc1C)Cc1cc2cc3c(cc2[nH]c1=O)OCO3,0,0.5,75*,0.3,16,54*
CC1CN(S(=O)(=O)Cc2ccccc2)CC(C)O1 (stereo not given),-2,1.2,66*,0.3,1,-22
COc1cccc(-c2cc(C(=O)NCc3ccco3)no2)c1,0,1.7,-3,1,11,-66
